Measured values published in paper PMC5540273 (PLoS ONE, 2017).

Key:
Settings in all cases: concentration: 1 μM,replicates: in singlicate; n = 1
[1] = test system: TYK2(JH2domain-pseudokinase)
TYRO3 = test system: TYRO3
ULK1 = test system: ULK1
ULK2 = test system: ULK2
ULK3 = test system: ULK3
VEGFR2 = test system: T1, VEGFR2
T1 construct: gene KDR

VPS34 = test system: T2, VPS34
T2 construct: gene PIK3C3

VRK2 = test system: VRK2
WEE1 = test system: WEE1
WEE2 = test system: WEE2
WNK1 = test system: WNK1
WNK2 = test system: WNK2
WNK3 = test system: WNK3
WNK4 = test system: WNK4
YANK1 = test system: T3, YANK1
T3 construct: gene STK32A

YANK2 = test system: T4, YANK2
T4 construct: gene STK32B

YANK3 = test system: T5, YANK3
T5 construct: gene STK32C

YES = test system: T6, YES
T6 construct: gene YES1

YSK1 = test system: T7, YSK1
T7 construct: gene STK25

YSK4 = test system: T8, YSK4
T8 construct: gene MAP3K19
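Also: KINOMEscan kinase panel screen.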

Row | Compound | %Inh [1] [%] | %Inh (TYRO3) [%] | %Inh (ULK1) [%] | %Inh (ULK2) [%] | %Inh (ULK3) [%] | %Inh (VEGFR2) [%] | %Inh (VPS34) [%] | %Inh (VRK2) [%] | %Inh (WEE1) [%] | %Inh (WEE2) [%] | %Inh (WNK1) [%] | %Inh (WNK2) [%] | %Inh (WNK3) [%] | %Inh (WNK4) [%] | %Inh (YANK1) [%] | %Inh (YANK2) [%] | %Inh (YANK3) [%] | %Inh (YES) [%] | %Inh (YSK1) [%] | %Inh (YSK4) [%]
1 | CNC(=O)c1ccccc1Nc1nc(Nc2cccc(CS(C)(=O)=O)c2)ncc1C.O=CO [GSK1520489] | 98.9 | 72 | 98.6 | 65 | 99.9 | 96.3 | 77 | 36 | 98.1 | 99.9 | 9 | 79 | 65 | 29 | 44 | 0 | 0 | 99.8 | 45 | 99.8
2 | CC(C)c1nc(-c2cccc(NS(=O)(=O)c3ccccc3)c2)c(-c2ccnc(Nc3ccc4c(c3)CN(C)CC4)n2)s1 [GSK1649598] | 28 | 79 | 42 | 67 | 48 | 90.1 | 0 | 0 | 0 | 0 | 8 | 0 | 12 | 0 | 20 | 28 | 11 | 99.7 | 56 | 55
3 | CC(=O)c1c(-c2ccncc2)[nH]c(-c2ccncc2)c1C [GW493036] | 90 | 0 | 3 | 0 | 10 | 0 | 50 | 55 | 17 | 0 | 14 | 0 | 50 | 62 | 0 | 0 | 9 | 17 | 0 | 78
4 | O=C(Nc1cccc(Oc2ccc3nccn3n2)c1)Nc1cccc(C(F)(F)F)c1 | 1 | 0 | 0 | 0 | 3 |  | 14 | 0 | 0 | 9 | 0 | 0 | 0 | 20 | 0 | 0 | 0 | 0 | 0 | 96.1
5 | Cn1cc(-c2cccc3c(N)c(C(N)=O)nnc23)cn1 | 80 | 0 | 23 | 14 | 21 | 13 | 46 | 1 | 3 | 18 | 11 | 0 | 0 | 0 | 30 | 0 | 0 | 0 | 5 | 94.4
6 | COc1cccc(OC)c1C(=O)Nc1cccc(-c2nn3ccccc3c2-c2ccnc(Nc3cccc(F)c3)n2)c1 [GSK361065] | 0 | 79 | 0 | 13 | 0 | 18 | 0 | 0 | 9 | 12 | 0 | 0 | 0 | 0 | 0 | 11 | 0 | 36 | 1 | 0
7 | FC(F)(F)c1cc(Br)cc(Nc2nccc(-c3cnn4ncccc34)n2)c1 [GW810578] | 89 | 0 | 21 | 20 | 12 | 40 | 64 | 4 | 5 | 70 | 14 | 25 | 0 | 0 | 0 | 0 | 25 | 0 | 0 | 64
8 | CS(=O)c1ccc(-c2coc3ccc(-c4n[nH]c(=O)o4)cc23)cc1 (stereo not drawn) | 47 | 0 | 35 | 0 | 0 | 17 | 94.3 | 0 | 2 | 16 | 0 | 0 | 0 | 0 | 9 | 10 | 0 | 0 | 7 | 55
9 | Nc1nccc(-c2ccc3c(N)n[nH]c3c2)n1 [GSK1034945] | 52 | 0 | 41 | 13 | 4 | 0 | 0 | 0 | 35 | 0 | 6 | 0 | 3 | 0 | 21 | 0 | 9 | 0 | 17 | 72
10 | O=C(Nc1ccccc1)c1cccc(Oc2ccc3nccn3n2)c1 | 18 | 29 | 0 | 0 | 0 |  | 6 | 0 | 0 | 0 | 4 | 3 | 8 | 36 | 0 | 0 | 0 | 0 | 0 | 12
11 | O=C(Nc1cccc(C(F)(F)F)c1)c1cccc(Oc2ccc3nccn3n2)c1 | 44 | 2 | 2 | 10 | 23 |  | 35 | 0 | 13 | 7 | 16 | 0 | 26 | 15 | 0 | 0 | 30 | 0 | 0 | 77
12 | CN(c1ccccc1CNc1nc(Nc2ccc3c(c2)CC(=O)N3)ncc1C(F)(F)F)S(C)(=O)=O | 0 | 0 | 71 | 69 | 40 | 28 | 0 | 0 | 0 | 0 | 0 | 0 | 0 | 0 | 11 | 0 | 0 | 29 | 11 | 91.4
13 | Cl.Nc1n[nH]c2cc(-c3ccccn3)ccc12 [GSK2189892] | 0 | 0 | 50 | 47 | 0 | 0 | 10 | 0 | 4 | 0 | 0 | 5 | 0 | 0 | 2 | 0 | 0 | 7 | 8 | 5
14 | Cl.c1ccc(Oc2ccc(Nc3ccnc4cc(-c5ccc(CN6CCNCC6)o5)ccc34)cc2)nc1 [GW567142] | 10 | 0 | 0 | 16 | 0 | 25 | 0 | 0 | 8 | 0 | 0 | 16 | 11 | 0 | 0 | 0 | 0 | 70 | 22 | 30
15 | O=C(Nc1ccc(Oc2ccc3nc(NC(=O)C4CC4)cn3n2)c(F)c1)c1cccn(-c2ccccc2)c1=O | 0 | 74 | 0 | 0 | 0 | 98.2 | 44 | 0 | 14 | 0 | 0 | 0 | 0 | 0 | 0 | 0 | 37 | 45 | 0 | 0
16 | CCCC(=O)Nc1n[nH]c2ncccc12 [SB-601436] | 0 | 0 | 0 | 18 | 0 | 0 | 0 | 0 | 0 | 0 | 0 | 0 | 0 | 14 | 0 | 0 | 0 | 0 | 0 | 0
17 | CCn1c(-c2nonc2N)nc2cncc(CNC3CCNCC3)c21.Cl [SB-747651] | 47 | 0 | 17 | 0 | 6 | 0 | 0 | 9 | 8 | 7 | 14 | 0 | 34 | 21 | 3 | 0 | 40 | 11 | 0 | 87

Row | Compound | %Inh [1] [%] | %Inh (TYRO3) [%] | %Inh (ULK1) [%] | %Inh (ULK2) [%] | %Inh (ULK3) [%] | %Inh (VEGFR2) [%] | %Inh (VPS34) [%] | %Inh (VRK2) [%] | %Inh (WEE1) [%] | %Inh (WEE2) [%] | %Inh (WNK1) [%] | %Inh (WNK2) [%] | %Inh (WNK3) [%] | %Inh (WNK4) [%] | %Inh (YANK1) [%] | %Inh (YANK2) [%] | %Inh (YANK3) [%] | %Inh (YES) [%] | %Inh (YSK1) [%] | %Inh (YSK4) [%]
18 | N#Cc1cccc(C(=O)NC2CCN(c3ccnc(Nc4ccc(F)cc4)n3)C2)c1 (stereo not drawn) [GSK1379708] | 12 | 0 | 7 | 0 | 0 | 0 | 0 | 0 | 12 | 6 | 0 | 0 | 12 | 76 | 2 | 0 | 10 | 0 | 0 | 16
19 | O=C(NCC1CC1)c1ccc(-c2cc(C(=O)NC3CC3)ccc2F)cc1 [GW810445] | 2 | 0 | 1 | 0 | 3 | 0 | 16 | 19 | 0 | 0 | 0 | 24 | 11 | 10 | 0 | 0 | 0 | 0 | 3 | 6
20 | COC(=O)c1cccc(NC(=O)NC2CCN(c3ccnc(NCc4ccc(F)cc4)n3)CC2)c1 [GSK1379860] | 5 | 17 | 20 | 0 | 15 | 8 | 17 | 7 | 8 | 8 | 10 | 9 | 18 | 31 | 0 | 0 | 0 | 8 | 0 | 9
21 | CC(=O)Nc1nc2cnc(Nc3cc(NC(=O)c4cccc(CC(C)(C)C#N)c4)ccc3C)nc2s1 | 28 | 0 | 30 | 0 | 11 | 63 | 11 | 0 | 0 | 15 | 0 | 47 | 0 | 26 | 1 | 12 | 9 | 17 | 0 | 40
22 | C[C@@H]1CCN(C(=O)N2CCCC2)C[C@@H]1N(C)c1ncnc2[nH]ccc12 | 0 | 0 | 36 | 46 | 70 | 49 | 0 | 0 | 0 | 0 | 6 | 45 | 0 | 0 | 15 | 0 | 0 | 0 | 0 | 82
23 | Cc1cccc(-c2nc(Nc3ccncc3)c3sccc3n2)n1 [GW869641] | 75 | 0 | 43 | 29 | 45 | 35 | 32 | 39 | 20 | 11 | 27 | 0 | 21 | 17 | 20 | 14 | 0 | 0 | 0 | 41
24 | COc1cc(Nc2nccc(N3CCC(NC(=O)c4cccc(C#N)c4)C3)n2)cc(OC)c1OC (stereo not drawn) [GSK1379751] | 55 | 0 | 12 | 0 | 96.7 | 0 | 0 | 0 | 0 | 0 | 13 | 19 | 37 | 39 | 0 | 0 | 0 | 20 | 3 | 39
25 | Cc1ccc(CC(=O)N2CCc3cc(-c4cn(C)c5ncnc(N)c45)ccc32)cc1 [GSK2634758] | 17 | 0 | 11 | 35 | 6 | 0 | 0 | 19 | 0 | 0 | 12 | 0 | 53 | 17 | 15 | 0 | 10 | 25 | 26 | 50
26 | CCn1c(-c2nonc2N)nc2cncc(Br)c21 [SB-738004] | 18 | 0 | 14 | 13 | 3 | 37 | 36 | 35 | 13 | 0 | 0 | 8 | 31 | 39 | 0 | 7 | 8 | 0 | 0 | 99.7
27 | C[C@@H](Oc1cc(-n2cnc3cc(-c4ccncc4)ccc32)sc1C(N)=O)c1ccccc1Cl [GSK479719] | 46 | 15 | 32 | 3 | 18 | 40 | 32 | 0 | 1 | 0 | 32 | 76 | 90.2 | 2 | 7 | 0 | 26 | 44 | 0 | 97.5
28 | NC(=O)Nc1sc(-c2ccc(F)cc2)cc1C(N)=O [GW789449] | 100 | 16 | 32 | 40 | 55 | 19 | 22 | 0 | 30 | 11 | 0 | 0 | 2 | 0 | 4 | 0 | 0 | 0 | 0 | 82
29 | Cl.Cl.NC[C@H](CC1CCCCC1)NC(=O)c1ccc(-c2ccnc3[nH]ccc23)s1 [GSK1581428] | 0 | 0 | 31 | 0 | 13 | 0 | 9 | 26 | 8 | 30 | 0 | 0 | 0 | 7 | 68 | 43 | 35 | 5 | 0 | 99.7
30 | COc1ccc(Nc2nccc(N3CCC(NC(=O)c4cccc(C#N)c4)C3)n2)cc1 (stereo not drawn) [GSK1379730] | 18 | 0 | 0 | 0 | 10 | 0 | 46 | 0 | 0 | 6 | 2 | 5 | 18 | 0 | 0 | 0 | 0 | 15 | 0 | 0
31 | Cc1ccc2c(-c3ccnc(Nc4ccc(C(F)(F)F)cc4)n3)cnn2n1 [GW819776] | 69 | 0 | 0 | 0 | 21 | 0 | 48 | 31 | 6 | 0 | 3 | 0 | 0 | 0 | 0 | 0 | 0 | 0 | 0 | 43
32 | COC(=O)c1cccc(NC(=O)NC2CCN(c3ccnc(Nc4cc(OC)c(OC)c(OC)c4)n3)C2)c1 (stereo not drawn) [GSK1379767] | 18 | 0 | 0 | 0 | 58 | 15 | 0 | 25 | 8 | 0 | 0 | 24 | 49 | 39 | 12 | 0 | 0 | 0 | 16 | 0
33 | CN(c1cccc(CNc2nc(Nc3ccc4c(c3)CC(=O)N4)ncc2C(F)(F)F)c1)S(C)(=O)=O | 0 | 0 | 72 | 45 | 40 | 37 | 0 | 12 | 0 | 0 | 0 | 0 | 0 | 0 | 0 | 0 | 0 | 3 | 0 | 96.8
